Screens from PubChem.
L3MBTL1 block – inhibitors of human L3MBTL1. 230,000 tested, 0.66% active. Q9Y468. Potency, µM (top dose mostly 57.1 µM), for inactives: top-dose activity, negative = inhibition, usual class: inhibitors. AlphaScreen L3MBTL1–H3K9me1 peptide binding; note: nearly all actives have a fitted effect of over 60% in size
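AlphaScreen proximity signal between nickel-chelate acceptor and streptavidin donor beads (final 10 ug/mL) reports binding of 50 nM L3MBTL1 to 75 nM biotin-H3 K9me1 peptide; complex incubated with compounds 30 min at room temperature; cefsulodin titration as control.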
RECQ1 helicase – blocks DNA unwinding by human RECQ1 | P46063 | RECQ1 DNA unwinding, red fluorescence kinetic read | Potency, µM (series often up to 57.3 µM), inactives show top-dose activity, negative = inhibition, usual class: inhibitors | 240,000 tested, 0.54% active;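 note: plate controls were vehicle for no effect and no enzyme for full effect; nearly all actives have a fitted effect of over 30% in size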
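RECQ1T1 50 nM; forked duplex (20 bp + 30-nt ss tails) 200 nM, ATP 2 mM final; pH 8.0, 2 mM MgCl2, 2.5 ug/ml poly(dI-dC); 15 min compound preincubation; discontinuous kinetic read over 2 h at RT.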
APEX1 inh – APE1 (human) endonuclease inhibition | P27695 | recombinant APE1, TAMRA/BHQ-2 abasic DNA cleavage fluorescence | Potency, µM (top dose mostly 65.8 µM), without a hit: top-dose activity change, negative = inhibition, hits mostly inhibitors | 350,000 tested, 0.35% active | AID 2517;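 note: plate controls were vehicle for no effect and reference inhibitor for full effect; nearly all actives have a fitted effect of over 55% in size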
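Quantitative HTS: incision of a TAMRA/BHQ-2 double-stranded substrate bearing a tetrahydrofuran abasic site by 0.75 nM APE1 raises fluorescence. Substrate 50 nM final, added after 15 min compound preincubation at room temperature; progress as third-minus-first kinetic read difference.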
TDP1 block – TDP1 (human) enzyme inhibition. Q9NUW8. recombinant TDP1, AlphaScreen DNA substrate cleavage. Potency, µM (titrated, usually from 130 µM), for inactives: at the highest dose activity change, negative = inhibition, most hits filed as inhibitors. 350,000 tested, 0.28% active. AID 485290; note: nearly all actives have a fitted effect of over 40% in size
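AlphaScreen read-out: signal falls as enzyme removes the 3' tyrosine-FITC from a 5'-biotinylated DNA oligo (15 nM, 5 min, RT). Enzyme was E. coli-made recombinant Tdp1 at 1 nM, exposed to compound for 15 min beforehand; beads 10 ug/ml, 10 min.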
BLM inh-1 – Bloom syndrome helicase (human) inhibition; Potency, µM (titrated, usually from 56.1 µM), without a hit: at the highest dose activity change, negative = inhibition, usual class: inhibitors; recombinant BLM DNA unwinding, fluorescence dequenching; P54132; 350,000 tested, 0.2% active;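 note: plate controls were vehicle for no effect and no enzyme for full effect; nearly all actives have a fitted effect of over 35% in size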
KDM4E inh – blocks human JMJD2E demethylase activity; 230,000 tested, 1.6% active; JMJD2E catalytic domain, FDH-coupled NADH fluorescence (FDH is formaldehyde dehydrogenase); B2RXH2; Potency, µM (doses to about 57.1 µM), without a hit: at the top dose activity change, negative = inhibition, most hits filed as inhibitors; active = well fitted inhibition curve with a large enough effect, not every such curve was filed as active; inconclusive = small, poorly fitted or top-dose-only effect, or another doubt; inactive = no such curve, though single readings can be large or run the other way;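 note: 0% = wells with enzyme and -100% = buffer wells without enzyme; nearly all actives have a fitted effect of over 50% in size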
Target sequence (B2RXH2 1-337 limits assumed): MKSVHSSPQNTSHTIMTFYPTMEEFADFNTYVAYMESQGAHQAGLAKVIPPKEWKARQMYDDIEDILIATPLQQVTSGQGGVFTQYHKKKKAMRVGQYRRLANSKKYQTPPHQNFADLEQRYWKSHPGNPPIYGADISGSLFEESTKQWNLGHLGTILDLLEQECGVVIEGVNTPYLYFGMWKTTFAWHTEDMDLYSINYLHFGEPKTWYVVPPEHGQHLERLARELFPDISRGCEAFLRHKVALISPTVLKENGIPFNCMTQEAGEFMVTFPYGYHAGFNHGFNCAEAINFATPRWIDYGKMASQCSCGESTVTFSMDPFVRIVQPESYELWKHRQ
BLM inh-2 – confirmation of inhibitors of human Bloom syndrome helicase BLM | shares compounds with BLM inh-1 | 220 tested, 40% active | AID 2585 | BLM DNA unwinding, fluorescence quenching, biochemical | Potency, µM, for inactives: max response, negative = inhibition, usual class: inhibitors;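 note: strand separation dequenches TAMRA so unwinding raises red fluorescence; series mostly up to about 69 µM; nearly all actives have a fitted effect of over 45% in size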
* marks the source's active call; other numbers are inactive results; i = inactive; ? = inconclusive; . = not tested or not shown; [ ] = dose if it differs, or a comment. Only a selection was taken, and hits are over-represented in it overall. Unless noted, calls come from the whole dose curve; as a rule, active = well fitted curve in the direction sought with a large enough effect; inconclusive = small, poorly fitted or top-dose-only effect, or another doubt; inactive = no such curve, though single readings can be large; an effect the other way counts as inactive or inconclusive. Unless noted, % is set by controls: 0 for no effect and ±100 for the full control effect; potency is the fitted concentration of half-maximal effect.

SMILES | L3MBTL1 block | RECQ1 helicase | APEX1 inh | TDP1 block | BLM inh-1 | KDM4E inh | BLM inh-2
Cc1nnc(NC(=O)C2CC(=O)N(c3ccc4c(c3)OCCO4)C2)s1 (centres undefined) | 7% | . | -21% | -10%[56.1 µM] | . | . | .
Cc1[nH]c2ccccc2c1/C=N/Nc1nncn1N | -26% | 15% | -2% | 8% | -2% | ? | .
Cc1ccc(/C=N/Nc2cn[nH]c(=O)n2)o1 | 2% | -7% | -3% | 0% | -1% | -7% | .
C=C1C=C(C(F)F)n2ncc(C(=O)NCc3ccccc3Cl)c2N1 | . | . | 40% | . | . | . | .
CC(C)=CCOc1ccc(/C=C/C(=O)c2ccc(OCC=C(C)C)cc2OCC(=O)O)cc1 | . | i | 4% | 3% | 16µM* | . | ?
O=C(CSc1nc(O)cc(=O)[nH]1)Nc1ccc2c(c1)CCC2 | -3% | -13% | 16% | . | 22µM* | -4% | 3%
O=C(CCl)Nc1ccccc1Sc1ccccc1 | . | 0% | 0% | -2% | 8.9µM* | -1% | 13µM*
O=C(CSc1nnc2scc(-c3ccccc3)n12)Nc1nsc(-c2ccccc2)n1 | 2% | 5% | -3% | 5% | 20µM* | -5% | 36µM*
COc1ccc2c(c1)C(=NNC(=O)c1ccccn1)c1cc(OC)ccc1-2 | 2% | -5% | 11% | 2% | 10µM* | -1% | 29µM*
CN(C)c1ccc(-c2nc(NCc3cccnc3)c3ccccc3n2)cc1 | . | ? | -2% | 5%[56.1 µM] | 16µM* | ? | 23µM*
CC1=NN(c2ccccc2)C(=O)/C1=C/c1c(O)n(-c2ccc(F)c(Cl)c2)[nH]c1=O | -29% | -6% | -5% | 9% | 18µM* | -15% | 36µM*
COc1ccc(Cc2nc3ccccc3n2CC(=O)N/N=C/c2ccc(C)cc2O)cc1OC | -15% | 9% | -4% | 0% | 10µM* | -1% | ?
COc1cc(F)c(S(=O)(=O)N2CCN(S(=O)(=O)c3ccc(NC(C)=O)cc3)CC2)c(F)c1 | . | . | . | 0% | . | . | .
CCSc1ccc(-c2ccco2)nn1 | . | -22% | 0% | 0% | 10µM* | ? | ?
Cc1ccc(S(=O)(=O)N2CCCC(C(=O)Nc3cccnc3)C2)cc1 (centres undefined) | . | -15% | 2% | -1% | -4% | -5% | .
Cc1nn(-c2ccccc2)c(C)c1C(=O)NCc1cccs1 | 5% | -6% | ? | -2% | 2% | 7% | .
C[C@@H](C1[C@@H](O)CC2C3C=CC4C[C@@H](O)CC[C@]4(C)[C@H]3CC[C@@]21C)[C@@H]1CCCCN1 (some centres undefined) | . | i | -3% | 4% | 26% | 3% | .
S=c1[nH]nc(-c2cc(-c3ccccc3)n[nH]2)n1/N=C/c1ccc(Cl)cc1 | -7% | -15% | -2% | -1% | -10% | -28% | .
CC[C@@]1([C@@H]2O[C@@H]([C@H]3O[C@@](O)(CO)[C@H](C)C[C@@H]3C)C[C@@H]2C)CC[C@H]([C@]2(C)CC[C@]3(C[C@H](O)[C@@H](C)[C@@H]([C@@H](C)[C@@H](OC)[C@H](C)C(=O)O)O3)O2)O1 (stereo in doubt) | . | . | -2% | . | . | . | .
COc1cc(C2c3cc4c(cc3C(OC3OC5COC(C)O[C@@H]5C(O)C3O)C3COC(=O)C23)OCO4)cc(OC)c1O (some centres undefined) | . | -4% | 13% | 8%[56.1 µM] | 4% | 4% | .
O=C(Nc1cccc(-c2nc3cccnc3s2)c1)C1c2ccccc2Oc2ccccc21 | -3% | -29% | ? | ? | 10µM* | -11% | 13µM*
COc1ccccc1C1=Nn2c(nnc2-c2ccccc2C)SC1 | . | 8% | -7% | 10% | -1% | . | .
O=C1C=C(NCCN2CCOCC2)C(=O)c2cnccc21 | ? | 0% | 1% | 3% | 25µM* | -5% | ?
CCN1/C(=C/c2ccc3ccccc3[n+]2CCCS(=O)(=O)[O-])C=Cc2cc(C)ccc21 | . | . | 36% | . | -3% | . | .
COc1ccc(OC)c(Nc2nn3c(=O)c4ccccc4nc3s2)c1 | . | . | -24% | . | . | . | .
COCC(=O)Nc1cc(Sc2ccccc2)ccc1N=C(NC(=O)OC)NC(=O)OC | . | . | . | . | -2% | . | .
O=C(CCc1c[nH]c2ccccc12)NC(Cc1c[nH]c2ccccc12)C(=O)O (centres undefined) | . | . | 21µM* | . | 32µM* | . | -8%
